Measurements published in PubChem BioAssay.
Calls of active or inactive are those of the source. Unless noted, no rule for the calls is given here.

Legend:
[1] = test system: XIP peptide (Xip251-270) binding; assay: small-molecule binders of XIP peptide, primary screen, biochemical, small-molecule microarray, fluorescence 635/667 nm, 0.1 µg/mL protein (AID 1182); details: fluorescent protein binding, 635 nm, higher = more signal, called active from +8 up or from −8 down
XIP peptide (Xip251-270) = assay: small-molecule binders of XIP peptide, primary screen, biochemical, small-molecule microarray, fluorescence 635/667 nm, 0.5 µg/mL protein (AID 1183); details: small-molecule microarray binding, fluorescence 635 nm; higher = more signal
[2] = Plasmodium falciparum growth inhibition, primary screen, strain 3D7, DAPI fluorescence, 100 nL (AID 1184);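 also: parasites grown inside human red blood cells in medium with human serum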; details: P. falciparum 3D7 growth, 3 d, higher = more signal
[3] = biological target: Homeobox protein Hox-A13 (Mus musculus) (UniProt Q62424); assay: inhibitors of HoxA13-DNA binding, primary screen, biochemical, fluorescence polarization, labeled oligonucleotide (AID 1185); details: 15 min, higher = more signal, called active from +8 up or from −8 down
[4] = inhibitors of hydroxyurea-induced Chk1 phosphorylation, primary screen, imaging, HeLa, phospho-Chk1 antibody, percent positive cells (AID 1186); details: hydroxyurea-induced phospho-Chk1 immunofluorescence imaging, higher = more signal
[5] = inhibitors of hydroxyurea-induced Chk1 phosphorylation, primary screen, imaging, HeLa, phospho-Chk1 nuclear intensity (AID 1187); details: hydroxyurea-induced phospho-Chk1 immunofluorescence imaging, higher = more signal

Homeobox protein Hox-A13 (Mus musculus), sequence (Q62424 whole entry, looked up): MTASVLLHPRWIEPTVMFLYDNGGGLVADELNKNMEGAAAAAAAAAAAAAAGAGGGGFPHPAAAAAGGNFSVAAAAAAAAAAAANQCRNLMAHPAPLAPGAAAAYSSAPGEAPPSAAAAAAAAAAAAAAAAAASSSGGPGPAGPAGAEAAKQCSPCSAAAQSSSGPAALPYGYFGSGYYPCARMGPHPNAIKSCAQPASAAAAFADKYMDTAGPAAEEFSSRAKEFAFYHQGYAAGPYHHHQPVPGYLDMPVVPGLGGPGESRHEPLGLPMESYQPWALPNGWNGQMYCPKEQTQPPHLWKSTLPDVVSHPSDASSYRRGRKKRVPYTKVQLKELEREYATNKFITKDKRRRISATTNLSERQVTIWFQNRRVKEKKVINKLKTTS

| Structure (SMILES) | composite z-score [1] | composite z-score (XIP peptide (Xip251-270)) | z-score [2] | z-score [3] | z-score [4] | z-score [5] |
| --- | --- | --- | --- | --- | --- | --- |
| COc1cc2c(cc1O)C(c1cccs1)N(Cc1sc3ccccc3c1Cl)CC2 (stereo unspecified) | 0.791 (inactive) | 0.867 | -1.66 | -1.54 (inactive) | 0.326 (inactive) | 0.638 (inactive) |
| COCCOC(=O)N1C(=O)[C@@]2(c3cc(C#CCCO)ccc31)[C@H](c1ccccc1OCCO)N1[C@H](c3ccccc3)[C@H](c3ccccc3)OC(=O)[C@H]1[C@@H]2C(=O)N1CCCCCCC1 | 0.783 (inactive) | 0.759 | -2.25 | 3.84 (inactive) | -0.304 (inactive) | -0.387 (inactive) |
| CCOC(=O)C1=C[C@@H](C(C)(C)C)N(S(=O)(=O)c2ccc(C)cc2)[C@H]1c1ccccc1 | 0.19 (inactive) | 0.311 | -2.01 | -0.661 (inactive) | 0.327 (inactive) | -0.0853 (inactive) |
| COCCCNC(=O)[C@@]1(Sc2ccc(C)cc2)CC(=O)N(C(C)C)[C@@H]1c1ccc(CO)cc1I | 0.287 (inactive) | 0.609 | -1.63 | -4.13 (inactive) | 0.121 (inactive) | 0.579 (inactive) |
| O=C1O[C@H](c2ccccc2)[C@H](c2ccccc2)N2[C@H]1[C@@H](C(=O)N1CCCCCCC1)[C@]1(C(=O)Nc3ccc(C#CC4(O)CCCCCC4)cc31)[C@H]2c1ccccc1OCCO | 5.88 (inactive) | 0.943 | -1.88 | 4.4 (inactive) | -0.0468 (inactive) | 0.285 (inactive) |
| O=C1C[C@@](C(=O)NCc2ccccc2)(c2ccc([N+](=O)[O-])cc2)[C@@H](c2ccc(CO)cc2I)N1CC12CC3CC(CC(C3)C1)C2 | 0.239 (inactive) | 0.692 | -1.48 | -2.19 (inactive) | -0.114 (inactive) | -0.147 (inactive) |
| Cc1c(NC(=O)/C(C#N)=C/c2ccccc2Cl)c(=O)n(-c2ccccc2)n1C | -0.0708 (inactive) | 0.808 | 0.419 | -1.68 (inactive) | -0.0018 (inactive) | 0.281 (inactive) |
| [N-]=[N+]=NCc1ccccc1[C@H]1OC(c2ccc(OCCCO)cc2)=N[C@@]1(Cc1ccccc1)C(=O)NCCN1CCOCC1 | 0.0723 (inactive) | 0.816 | -2.28 | -0.974 (inactive) | -0.0389 (inactive) | 0.306 (inactive) |
| C=C/C=C/[C@@H]1C(=C)CN([C@@H](Cc2ccccc2)C(=O)OC)[C@H]1[C@@H](O)Cc1ccccc1 | 0.661 (inactive) | 0.58 | 0.135 | -1.8 (inactive) | -0.176 (inactive) | 0.221 (inactive) |
| C=C(C)[C@@H]1CC=C(C(O)C2C=CC3C(=O)N(c4ccccc4)C(=O)C3N2Nc2ccc(C#N)cc2)CC1 (stereo partly specified) | 0.476 (inactive) | 0.642 | 0.807 | 1.21 (inactive) | -0.169 (inactive) | 0.008 (inactive) |
| COC(=O)[C@@]1(Cc2ccc(OC)cc2)[C@H]2c3cc(C(=O)N4CCCC4)n(Cc4ccc(OC(F)(F)F)cc4)c3C[C@H]2CN1C(=O)c1ccccc1 | 0.931 (inactive) | 0.702 | -1.29 | -2.94 (inactive) | 0.168 (inactive) | 0.569 (inactive) |
| CC(C)C(CO)N1C(=O)[C@@H]2[C@H]3C(=O)OCC=C[C@H]3OC23C=CCN(C(C)(C)C)C(=O)[C@@H]13 (stereo partly specified) | 0.0887 (inactive) | 0.37 | -0.217 | -4.25 (inactive) | 0.337 (inactive) | -0.418 (inactive) |
| COc1ccc(C(=O)Nc2cccc(CN3C(=O)[C@@]4(O[C@@H](CC(=O)N(CCO)Cc5ccccc5)[C@H]([Si](C)(C)c5ccc(OC)cc5)[C@H]4C)c4ccccc43)c2)cc1 | 1.31 (inactive) | 0.442 | -2.54 | -0.674 (inactive) | -1.43 (inactive) | -0.643 (inactive) |
| CO[C@H]1O[C@H](CO)[C@@H](OC(=O)Nc2cccc(F)c2)[C@H](OC(=O)Nc2ccccc2-c2ccccc2)[C@H]1OC(=O)Nc1ccccc1-c1ccccc1 | 0.184 (inactive) | 0.857 | -1.7 | -4.36 (inactive) | -0.788 (inactive) | -1.36 (inactive) |
| C=CC[C@H](OC(=O)Nc1ccc(SC)cc1)c1ccc(OCCO)cc1 | 1.07 (inactive) | -0.141 | 0.749 | -6.15 (inactive) | 0.108 (inactive) | 1.03 (inactive) |
| CCOC(=O)C[C@H]1[C@H](OC(=O)c2ccc(-c3ccccc3)cc2)[C@@H](NC(=O)CC(C)C)c2cc(OCCCO)ccc2N1C(=O)c1ccccc1 | 0.22 (inactive) | -0.0545 | -0.419 | -3.33 (inactive) | -0.228 (inactive) | -0.0761 (inactive) |
| O=C1C2C=CC(C(O)c3ccco3)N(Nc3ccccc3)C2C(=O)N1c1ccccc1 (stereo unspecified) | 1.11 (inactive) | 0.8 | 0.125 | -2.27 (inactive) | 0.209 (inactive) | -0.0253 (inactive) |
| COCCOC(=O)N1C(=O)[C@@]2(c3cc(C#CCC(C(=O)OC)C(=O)OC)ccc31)[C@H](c1ccc(OCCO)cc1)N1[C@H](c3ccccc3)[C@H](c3ccccc3)OC(=O)[C@H]1[C@@H]2C(=O)Nc1nc2ccccc2s1 | 0.0047 (inactive) | 0.59 | -0.512 | 2.1 (inactive) | -0.365 (inactive) | -0.632 (inactive) |
| CN1C(=O)C2C=CC(C(O)c3cc(C(F)(F)F)cc(C(F)(F)F)c3)N(Nc3ccccc3)C2C1=O (stereo unspecified) | 1.9 (inactive) | 0.128 | 1.08 | -3.84 (inactive) | -0.0145 (inactive) | 0.0934 (inactive) |
| CCCCCN1CC=CC23O[C@@H]4/C=C\CCC(C)OC(=O)C4[C@H]2C(=O)N(CCCCCCO)[C@@H]3C1=O (stereo partly specified) | 0.185 (inactive) | 0.459 | 0.162 | -4.71 (inactive) | -0.0032 (inactive) | 0.453 (inactive) |
| CCOC(=O)C[C@H]1[C@H](OC(=O)c2ccccc2-c2ccccc2)[C@@H](NC(=O)c2ccc3ccccc3n2)c2cc(OCCCO)ccc2N1C(=O)c1ccccc1 | 0.428 (inactive) | 0.04 | -1.66 | -2.46 (inactive) | 0.342 (inactive) | 0.6 (inactive) |
| O=C1C2C=CC(C(O)c3ccc(I)cc3)N(Nc3ccccc3)C2C(=O)N1c1ccccc1 (stereo unspecified) | 0.393 (inactive) | 0.702 | 0.83 | -2.67 (inactive) | -0.007 (inactive) | -1.05 (inactive) |
| CCN(CC)c1ccc(N2CC=CC34O[C@@H]5/C=C\CCC(C)OC(=O)C5[C@H]3C(=O)N(C(C)CO)[C@@H]4C2=O)cc1 (stereo partly specified) | -0.187 (inactive) | 0.56 | 0.2 | -5.38 (inactive) | -0.713 (inactive) | -0.257 (inactive) |
| Cc1ccccc1C(O)C1C=CC2C(=O)NC(=O)C2N1Nc1ccc(Cl)cc1Cl (stereo unspecified) | 3.24 (inactive) | 0.693 | 0.254 | -5.08 (inactive) | 0.165 (inactive) | -0.016 (inactive) |
| COc1cc2c(cc1O)C(c1ccc(CN3CCCC3)cc1)N(C)CC2 (stereo unspecified) | -0.389 (inactive) | -0.819 | -1.58 | -2.85 (inactive) | 0.227 (inactive) | 0.129 (inactive) |
| CCOC(=O)C1=CCN(S(=O)(=O)c2ccc(C)cc2)C1c1ccccc1 (stereo unspecified) | 0.866 (inactive) | 0.805 | -0.584 | -3.71 (inactive) | 0.607 (inactive) | 0.346 (inactive) |
